Structures are written as SMILES. Out of some 310,000 compounds screened, about 14,000 (4.5%) showed an effect of 50% or more. The effect is printed as a negative number. The full list was thinned out, with strong results kept by preference.
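Note: peak tail current of the secondary pulse compared with the same well before compound.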

human ether-à-go-go-related gene (hERG) potassium channel, sequence (Q12809 whole entry, looked up): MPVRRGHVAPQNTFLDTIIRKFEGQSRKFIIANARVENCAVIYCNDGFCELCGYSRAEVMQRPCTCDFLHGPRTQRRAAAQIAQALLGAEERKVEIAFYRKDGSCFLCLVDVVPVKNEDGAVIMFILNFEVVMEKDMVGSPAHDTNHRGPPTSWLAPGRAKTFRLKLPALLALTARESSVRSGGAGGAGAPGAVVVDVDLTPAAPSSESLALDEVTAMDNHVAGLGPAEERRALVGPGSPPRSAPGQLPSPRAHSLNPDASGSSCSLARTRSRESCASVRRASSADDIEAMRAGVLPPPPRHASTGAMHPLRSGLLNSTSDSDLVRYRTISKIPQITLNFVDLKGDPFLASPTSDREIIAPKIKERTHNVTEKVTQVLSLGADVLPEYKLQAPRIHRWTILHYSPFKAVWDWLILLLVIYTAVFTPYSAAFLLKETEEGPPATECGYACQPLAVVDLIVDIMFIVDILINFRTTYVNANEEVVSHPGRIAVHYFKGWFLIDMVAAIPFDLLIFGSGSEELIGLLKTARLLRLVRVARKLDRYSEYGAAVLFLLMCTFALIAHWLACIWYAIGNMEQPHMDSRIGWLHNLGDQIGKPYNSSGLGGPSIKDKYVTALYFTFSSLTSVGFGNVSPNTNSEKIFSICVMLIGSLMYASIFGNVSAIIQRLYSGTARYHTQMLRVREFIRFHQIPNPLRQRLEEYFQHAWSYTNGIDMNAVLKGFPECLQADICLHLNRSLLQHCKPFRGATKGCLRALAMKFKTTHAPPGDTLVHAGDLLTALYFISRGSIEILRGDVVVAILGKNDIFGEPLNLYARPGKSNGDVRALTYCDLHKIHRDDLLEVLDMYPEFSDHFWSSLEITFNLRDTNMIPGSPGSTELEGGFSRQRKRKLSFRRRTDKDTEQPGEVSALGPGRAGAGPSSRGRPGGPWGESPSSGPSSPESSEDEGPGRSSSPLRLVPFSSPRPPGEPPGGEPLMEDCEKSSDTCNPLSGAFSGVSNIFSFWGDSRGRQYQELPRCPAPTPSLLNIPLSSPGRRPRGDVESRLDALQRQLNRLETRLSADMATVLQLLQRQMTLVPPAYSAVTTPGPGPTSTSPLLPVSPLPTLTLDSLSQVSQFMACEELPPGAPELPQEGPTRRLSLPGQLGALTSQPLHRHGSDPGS

This experiment concerns the target human ether-à-go-go-related gene (hERG) potassium channel (human, UniProt Q12809). Put plainly: primary screen, population patch clamp on CHO cells stably expressing hERG; higher = less effect of the substance.
With `O=C(NCCCn1ccnc1)C1CCCN(S(=O)(=O)c2ccc(F)cc2)C1` (stereo not drawn), the “hERG current change (%, negative = inhibition) at 10uM” value was determined as 10.7%.
With `CC(C)c1ccc(N(CC(=O)NCCc2ccccc2)C(=O)c2csnn2)cc1`, the “hERG current change (%, negative = inhibition) at 10uM” value is recorded as -60%.
As for `O=C(Nc1ccc(N2CCCC2)cc1)c1ccc2ccccc2c1`, the figure is 0.743%.
As for `C/C(=N\NC(N)=O)c1ccc(-n2ccnc2)cc1`, the figure is 10.9%; as for `N#Cc1ccsc1NC(=O)CN1CCN(Cc2ccccc2)CC1`, -66.4%.
As to `Cc1ccc(-n2c(O)c(C=NCCCn3ccnc3)c(=O)[nH]c2=O)cc1`, the “hERG current change (%, negative = inhibition) at 10uM” value is given as 19.6%.
As for `CC(C)N1CCN(Cc2ccc(OC3CCCC3)cc2)CC1CCO` (stereo not drawn), the figure is -10.7%; as for `C=CCn1c(=O)c2c(nc3n2CCCN3CCc2ccccc2)n(C)c1=O`, -19.8%.
Turning to `O=C(CN1CCN(c2ccccn2)CC1)NCCc1ccccc1`, the “hERG current change (%, negative = inhibition) at 10uM” value came to -9.55%.
Regarding `CCOC(=O)c1ccc(CC2SC(N)=NC2=O)cc1` (stereo not drawn), the “hERG current change (%, negative = inhibition) at 10uM” value was 2.63%.
`Cc1cc(OC(=O)c2ccc(S(=O)(=O)N(C)C)cc2)c([N+](=O)[O-])c(=O)[nH]1`: the “hERG current change (%, negative = inhibition) at 10uM” value stood at 10.6%.
Regarding `CCN1CCN(C(=S)Nc2ccc3nc(N4CCN(C)CC4)cc(C)c3c2)CC1`, the “hERG current change (%, negative = inhibition) at 10uM” value is given as -2.94%.
As for `Cc1ccc(C(=O)NCc2ccco2)c(C)c1`, the figure is 20.5%; as for `CC1CN(C(=O)c2cccc(S(=O)(=O)N3CCN(c4ccc(F)cc4)CC3)c2)CC(C)O1` (stereo not drawn), -45.4%; as for `Cc1cccc(OCC(O)CNC(=O)c2ccccc2C(=O)O)c1` (stereo not drawn), -21.2%.
`CCOc1ccc(C(=O)Nc2c(C(=O)N3CCC(N4CCCCC4)CC3)oc3ccccc23)cc1`: the “hERG current change (%, negative = inhibition) at 10uM” value is given as -83.2%.
On to `COc1ccccc1S(=O)(=O)Cc1ccc(C(=O)N2CCN(c3ccc(C)cc3)C(C)C2)o1` (stereo not drawn), for which the “hERG current change (%, negative = inhibition) at 10uM” value was -24.6%.
To `CCOCc1c(C(=O)NC2CCCCCC2)oc2ccccc12` belongs 8.56%; to `Cc1ccc(/C(N)=N/OC(=O)C(C)c2ccc([N+](=O)[O-])cc2)cc1` (stereo not drawn), -4.62%; to `CCOc1cc(CNCCCN2CCOCC2)ccc1OCC(=O)Nc1cccc2ccccc12.Cl`, -7.77%.
Take `COc1cc(CNCCc2ccccc2)cc(Cl)c1OCc1ccccc1.Cl`: the “hERG current change (%, negative = inhibition) at 10uM” value is reported as -18.7%.
As to `CCCCCN(C(=O)COC(=O)CSc1ccc([N+](=O)[O-])cc1)c1c(N)n(CCCC)c(=O)[nH]c1=O`, the “hERG current change (%, negative = inhibition) at 10uM” value was -40.5%.
To `COc1ccc(C(=O)N(Cc2ccccc2)c2cccc(C)c2)cc1S(=O)(=O)N1CCOCC1` belongs -35.8%.
In the case of `O=C(c1ccco1)N1CCN(c2ncnc3c2cnn3-c2ccccc2)CC1`, the “hERG current change (%, negative = inhibition) at 10uM” value is -64.5%.
To `O=C(Cn1nc(-c2ccccc2)ccc1=O)N1CCCCC1` belongs -61.6%.
To `CSc1nc(NCCCN(C)C)c2c3c(sc2n1)CN(C)CC3` belongs 1.56%.
Take `O=C(COc1ccc(Br)cc1CNC1CCCCC1)NCCc1ccccc1`: the “hERG current change (%, negative = inhibition) at 10uM” value is -77%.
With `O=C(CSc1nc(C(F)(F)F)cc(=O)[nH]1)Nc1nccs1`, the “hERG current change (%, negative = inhibition) at 10uM” value is on record as 18.5%.
On to `O=C(NC(=S)Nc1ccc(Br)cn1)c1cncc(Br)c1`, for which the “hERG current change (%, negative = inhibition) at 10uM” value is reported as 11.3%.
On to `Cc1ccc(-c2nn(-c3cc(Cl)ccc3[N+](=O)[O-])c(=O)c3ccccc23)cc1`, for which the “hERG current change (%, negative = inhibition) at 10uM” value is on record as -22.1%.
`O=C(CN1CCN(Cc2ccccc2)CC1)N/N=C/C=C/c1ccccc1[N+](=O)[O-]`: the “hERG current change (%, negative = inhibition) at 10uM” value was -74.2%.
Regarding `CC1(C)CC(=O)C=C(NCCN2CCNCC2)C1`, the “hERG current change (%, negative = inhibition) at 10uM” value is on record as -2.18%.
As for `O=C(COc1coc(CN2CCc3ccccc3C2)cc1=O)Nc1ccc([N+](=O)[O-])cc1`, the figure is -31.7%.
As for `Cc1cccc(C)c1OCc1cc(C(=O)N(Cc2nccn2C)C(C)C)no1`, the figure is -5.91%.
To `COc1ccc(S(=O)(=O)N2CCN(C3Cc4ccccc4C3)CC2)cc1` belongs 11.8%; to `CC(C)Cn1cnc2sc3c(c2c1=N)CCCC3`, -25.2%; to `COc1cc(C(=O)OC(C)CN2C(C)CCCC2C)cc(OC)c1OC.Cl` (stereo not drawn), -50.2%.
With `CCOc1ccccc1CNCC1CCCO1.Cl` (stereo not drawn), the “hERG current change (%, negative = inhibition) at 10uM” value is given as 11.5%.
As for `CN(C)CC/C=C1/c2ccccc2Sc2ccc(Cl)cc21.Cl`, the figure is -56.8%.
Regarding `Cc1ccc(C(=O)N/N=C\c2ccc(-c3ccc(Cl)c(Cl)c3)o2)cn1`, the “hERG current change (%, negative = inhibition) at 10uM” value was determined as -44.9%.
As for `Cc1cc(Cl)ccc1OCCCC(=O)N1CCOCC1`, the figure is -25%; as for `CC1(C)Cc2cccc(OCC(=O)N3CCN(c4ccccc4F)CC3)c2O1`, -22.4%.
Consider `CCN1C(=O)N(c2ccc(Cl)cc2)C(C)=CC1(C)C`, for which the “hERG current change (%, negative = inhibition) at 10uM” value is reported as 6.6%.
As for `CN(C)S(=O)(=O)N1CCN(c2cc(Cl)ccc2Cl)CC1`, the figure is -8.38%; as for `O=C(CCNS(=O)(=O)c1ccc(OC(F)(F)F)cc1)N1CCN(C/C=C/c2ccccc2)CC1`, -81.5%.
To `O=C(NCc1ccco1)C12CN(Cc3ccccc3)CC1C(c1cccc([N+](=O)[O-])c1)=NO2` (stereo not drawn) belongs -46.6%; to `Cn1c(=O)c2c(nc(CN3CCN(c4cccc(Cl)c4)CC3)n2CCc2ccccc2)n(C)c1=O`, -20.1%.
As for `Cc1ccc(NC(=O)NCCCN2CCOCC2)cc1`, the figure is 4.63%; as for `O=C(CCCOc1ccccc1)Nc1cccc(C(=O)O)c1`, 12.6%.
In the case of `CC[C@@]12C(=O)N(c3ccccc3)C(=O)N1[C@H](c1ccc(Br)cc1)[C@@H]1C(=O)N(C(C)(C)C)C(=O)[C@@H]12`, the “hERG current change (%, negative = inhibition) at 10uM” value is reported as 4.22%.
To `CCc1ccccc1OCC(=O)Nc1cc(S(=O)(=O)N(CC)CC)ccc1N1CCOCC1` belongs -7.83%; to `O=C1Nc2cc(C(=O)NCC3CCCO3)ccc2S/C1=C/c1ccccc1F` (stereo not drawn), -4.84%; to `Cc1ccc(NC(=O)C2CCN(S(=O)(=O)c3c(C)noc3/C=C/N(C)C)CC2)cc1`, -5.19%.
Regarding `CCOCCCNC(=O)c1cc(Sc2ccc(F)cc2)nc2ccccc12`, the “hERG current change (%, negative = inhibition) at 10uM” value was determined as -12.4%.
Turning to `CC(Cc1ccccc1)NC(=O)c1cc([N+](=O)[O-])ccc1Cl` (stereo not drawn), the “hERG current change (%, negative = inhibition) at 10uM” value amounted to -4.69%.
To `O=C(CC1C(=O)NCCN1Cc1ccoc1)NCc1cccc(OC(F)(F)F)c1` (stereo not drawn) belongs 1.19%; to `O=C(c1cc(-c2ccncc2)nc2ccccc12)N1CCN(c2ccccc2O)CC1`, -64.3%; to `Cn1c(=O)c2cc(S(=O)(=O)NC(C(=O)Nc3cccc(F)c3)c3ccccc3)ccc2n(C)c1=O` (stereo not drawn), -7.01%.
As to `O=C1Nc2cc(C(=O)NCCCN3CCOCC3)ccc2S/C1=C/c1ccccc1F`, the “hERG current change (%, negative = inhibition) at 10uM” value was -29.8%.
For the compound `O=C(c1cc(-c2ccncc2)nc2ccc(Br)cc12)N1CCN(Cc2ccc3c(c2)OCO3)CC1`, the “hERG current change (%, negative = inhibition) at 10uM” value is -56.5%.
To `COCCn1c(Br)nc2c1c(=O)n(C)c(=O)n2C` belongs 8.14%.
To `CC(=O)N1CC2(C)CN(C(C)=O)CC(C)(C1)C2` belongs 23.8%.
Turning to `COC(=O)c1ccccc1NC(=O)N1CCN(S(=O)(=O)c2ccc(Cl)cc2)CC1`, the “hERG current change (%, negative = inhibition) at 10uM” value is recorded as 7.58%.

The values are drawn from article PMC4336329 (PLoS ONE, 2015).
